According to PubChem BioAssay:
Active and inactive are the calls of the source. Cut-off read from the data, not from the text of the source, unless noted: active = inhibition above about 80%; inactive = the rest.

Columns and labels:
[1] = growth inhibition, single agent or in combination, cell-based, chromothripsis tumors, cisplatin or BGB combos (AID 1671449); conditions: LFS_MB_P medulloblastoma cells;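 note: cells exposed for 96 hours; 0% = vehicle DMSO and 100% = killing by high DMSO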
[2] = growth inhibition, single agent and combos, cell-based, chromothripsis tumors, cisplatin or BGB combos (AID 1671450); conditions: HDN33 neuroblastoma cells, stronger effect = higher value;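 note: cells exposed to compound for four days; 0% = vehicle DMSO and 100% = cell killing by high DMSO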
[3] = growth inhibition, single agents and combos, ICB984, cell-based, cisplatin or BGB combos, synergistic combos for chromothripsis tumors (AID 1671451; call rule not given here;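 note: cells exposed for 96 hours before readout; 0% = vehicle DMSO and 100% = killing by high DMSO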); conditions: ICB984 medulloblastoma cells, drug combinations, stronger effect = higher value
[4] = growth inhibition, single agents and combos, LFS_MB_1R, cell-based, cisplatin or BGB combos, synergistic combos for chromothripsis tumors (AID 1671452); conditions: LFS_MB_1R medulloblastoma cells, stronger effect = higher value;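 note: cells exposed for 96 hours before readout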
[5] = growth inhibition, single agents and combos, HTB85, cell-based, BGB or cisplatin IC20 combos, synergistic combos for chromothripsis tumors (AID 1671453); conditions: HTB85 osteosarcoma cells, drug combinations, stronger effect = higher value;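 note: cells exposed for 96 hours before readout; 0% = vehicle DMSO and 100% = high DMSO killing control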
[6] = growth inhibition, single agents and combos, CRL2098, cell-based, BGB or cisplatin IC20 combos, synergistic combos for chromothripsis tumors (AID 1671454); conditions: CRL2098 osteosarcoma cells, drug combinations, stronger effect = higher value;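 note: cells exposed for 96 h before readout; 0% = vehicle DMSO and 100% = killing by high DMSO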
[7] = growth inhibition, single agents and combos, HD-MB03, cell-based, BGB or cisplatin IC20 combos, synergistic combos for chromothripsis tumors (AID 1671455; in the data active = inhibition above about 83%;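 note: 0% = vehicle DMSO and 100% = high DMSO as cytotoxic control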); conditions: HD-MB03 medulloblastoma cells, stronger effect = higher value
[8] = growth inhibition, single agents and combos, UWB1.289, cell-based, BGB or cisplatin combos, synergistic combos for chromothripsis tumors (AID 1671456); conditions: UWB1.289 ovarian carcinoma cells, stronger effect = higher value;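 note: cells exposed to compound for four days; 0% = vehicle DMSO and 100% = killing by high DMSO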
[9] = growth inhibition, single agents and combos, LFS_MB_2R, cell-based, cisplatin combos, synergistic combos for chromothripsis tumors (AID 1671457); conditions: LFS_MB_2R medulloblastoma cells, stronger effect = higher value;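 note: cells exposed to compound for four days before readout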
[10] = growth inhibition, MDA-MB-436, cell-based, BGB or cisplatin combos, synergistic combos for chromothripsis tumors (AID 1671458; call rule not given here;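 note: cells exposed for 96 hours; 0% = vehicle DMSO and 100% = killing by high DMSO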); conditions: MDA-MB-436 breast carcinoma growth inhibition, drug combinations, stronger effect = higher value
[11] = UWB1.289_BRCA1 ovarian cancer growth, cell-based, BGB or cisplatin combinations (AID 1671459); conditions: UWB1.289 BRCA1 ovarian carcinoma, drug combinations, stronger effect = higher value
[12] = drug combination toxicity in non-malignant astrocytes – cell-based, BGB or cisplatin IC20 combos, cytotoxicity control for chromothriptic childhood tumor combination screen (AID 1671460); conditions: Human astrocytes, viability inhibition, drug combinations, at 0.5 µM, stronger effect = higher value;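 note: cells exposed to compounds for 96 hours before viability readout; 0% = vehicle and 100% = killing control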
[13] = BT084 cell growth, single and combined drugs, ICGC_MB145, cisplatin and BGB IC40 combos (AID 1671461); conditions: BT084 medulloblastoma cells, drug combinations, stronger effect = higher value;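 note: cells exposed to drugs for 96 hours; 0% = vehicle DMSO and 100% = high DMSO full killing control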
[14] = RCMB18 cell growth, single agent and combined, cisplatin and BGB IC40 combos (AID 1671462); conditions: RCMB18 medulloblastoma cells, stronger effect = higher value;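 note: cells exposed to compound for four days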
[15] = CRL1545 cell growth, single agent and combined, cisplatin and BGB IC20 combos (AID 1671464); conditions: CRL1545 osteosarcoma cells, stronger effect = higher value;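 note: cells exposed to compound for 96 hours before readout; 0% = vehicle DMSO and 100% = high DMSO killing control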
[16] = at 0.5 µM, stronger effect = higher value
[17] = measured here: combination with BGB IC20, at 0.005 µM
[18] = measured here: combination with BGB IC40, at 0.005 µM
[19] = measured here: combination with BGB IC40, at 0.05 µM
[20] = measured here: combination with cisplatin, at 0.5 µM, stronger effect = higher value
[21] = measured here: combination with cisplatin, at 5 µM, stronger effect = higher value
[22] = measured here: with BGB IC20 combination, at 0.5 µM
[23] = measured here: with cisplatin IC20 combination, at 0.5 µM
[24] = measured here: 5 uM single agent, at 5 µM
[25] = measured here: combination with cisplatin, at 0.5 µM
[26] = measured here: combination with cisplatin, at 5 µM
[27] = measured here: with BGB IC20, at 0.5 µM
[28] = measured here: with BGB IC20, at 5 µM
[29] = measured here: with cisplatin IC20, at 0.5 µM
[30] = measured here: with cisplatin IC20, at 5 µM
[31] = measured here: combination with BGB at IC20, at 0.5 µM
[32] = measured here: combination with cisplatin at IC20, at 0.5 µM
[33] = measured here: combo with BGB at IC20, at 0.5 µM
[34] = measured here: combo with cisplatin at IC20, at 0.5 µM
[35] = measured here: inhibition with BGB combination, at 0.05 µM
[36] = measured here: inhibition with cisplatin combination, at 0.05 µM
[37] = measured here: BGB combination, at 0.5 µM
[38] = measured here: BGB combination, at 5 µM
[39] = measured here: cisplatin combination, at 0.5 µM
[40] = measured here: cisplatin combination, at 5 µM
[41] = BGB combination, concentration series, at 5 µM
[42] = cisplatin combination, concentration series, at 5 µM
[43] = measured here: combo with BGB IC20
[44] = measured here: combo with cisplatin IC20
[45] = cisplatin combination, at 0.5 µM
[46] = measured here: BGB IC40 combination 0.05 uM, at 0.05 µM
[47] = measured here: BGB IC40 combination, at 0.05 µM

O=C(CCCCCCC(=O)Nc1ccc(I)cc1)NO
inhibition [1, 16]: 14.6% (inactive)
inhibition [1, 17]: -13.9%
inhibition [1, 18]: -26.4%
inhibition [1, 19]: -4.26%
inhibition [1, 20]: 55%
inhibition [1, 21]: 112%
inhibition ([2]; BGB combo, at 5 µM): 92.7%
inhibition ([2]; at 0.5 µM): 2.25% (inactive)
inhibition ([2]; cisplatin combo, at 5 µM): 96.8%
inhibition [2, 22]: 2.67%
inhibition [2, 23]: 4.68%
inhibition ([2]; single agent, at 5 µM): 96.1%
inhibition ([3]; BGB IC20 combo, at 0.005 µM): -14%
inhibition ([3]; BGB IC40 combo, at 0.005 µM): -21.6%
inhibition ([3]; BGB IC40 combo, at 0.05 µM): 79.6%
inhibition ([3]; at 0.5 µM): -43% (inactive)
inhibition ([3]; cisplatin combo, at 0.05 µM): 78.8%
inhibition ([3]; cisplatin combo, at 0.5 µM): -63.2%
inhibition ([3]; cisplatin combo, at 5 µM): -38.3%
inhibition [3, 24]: -6.51%
inhibition ([4]; at 0.5 µM): 4.61% (inactive)
inhibition [4, 19]: -30%
inhibition [4, 25]: 7%
inhibition [4, 26]: 97.8%
inhibition ([5]; at 0.5 µM): -14.1% (inactive)
inhibition [5, 27]: -30.7%
inhibition [5, 28]: 58%
inhibition [5, 29]: -7.38%
inhibition [5, 30]: 98.3%
inhibition ([5]; single agent, at 5 µM): 68.5%
inhibition ([6]; at 0.5 µM): -40.1% (inactive)
inhibition [6, 31]: -46.1%
inhibition [6, 32]: -23.5%
inhibition ([7]; at 0.5 µM): 12.8% (inactive)
inhibition [7, 33]: 5.06%
inhibition [7, 34]: 20.3%
inhibition ([8]; at 0.5 µM): 14.7% (inactive)
inhibition [8, 35]: -32%
inhibition [8, 36]: -13.2%
inhibition ([9]; at 0.5 µM): -12.8% (inactive)
inhibition [9, 25]: 3.62%
inhibition [9, 26]: 99%
inhibition ([10]; at 0.5 µM): -16.9% (inactive)
inhibition [10, 37]: -27.7%
inhibition [10, 38]: 49.2%
inhibition [10, 39]: -20.6%
inhibition [10, 40]: 53.6%
inhibition [11, 41]: 84.7%
inhibition ([11]; at 0.5 µM): 7.03% (inactive)
inhibition [11, 42]: 105%
inhibition [12]: 29.2% (inactive)
inhibition [12, 43]: 30.5%
inhibition [12, 44]: 21.3%
inhibition ([13]; at 0.5 µM): 12.2% (inactive)
inhibition [13, 45]: 29.6%
inhibition ([13]; cisplatin combination, at 5 µM): 105%
inhibition [13, 46]: -26.1%
inhibition ([13]; single agent, at 5 µM): 103%
inhibition ([14]; at 0.5 µM): 20.3% (inactive)
inhibition ([14]; cisplatin combo, at 5 µM): 94.9%
inhibition [14, 47]: -10.7%
inhibition [14, 25]: 54.3%
inhibition ([14]; single agent, at 5 µM): 85.9%
inhibition ([15]; at 0.5 µM): 46.9% (inactive)
inhibition [15, 22]: 39.3%
inhibition [15, 23]: 50.7%
inhibition ([15]; single agent, at 0.05 µM): -7.66%
inhibition ([15]; single agent, at 5 µM): 95.3%

C#CCC(CCCCCC)C(=O)O (stereo unspecified)
inhibition [1, 16]: 5.69% (inactive)
inhibition [1, 17]: 3.1%
inhibition [1, 18]: 30.2%
inhibition [1, 19]: 36.1%
inhibition [1, 20]: 3.27%
inhibition [1, 21]: -9.45%
inhibition ([2]; BGB combo, at 5 µM): 13.8%
inhibition ([2]; at 0.5 µM): 8.32% (inactive)
inhibition ([2]; cisplatin combo, at 5 µM): -0.039%
inhibition [2, 22]: 10.2%
inhibition [2, 23]: -1.96%
inhibition ([2]; single agent, at 5 µM): -0.563%
inhibition ([3]; BGB IC20 combo, at 0.005 µM): -2.69%
inhibition ([3]; BGB IC40 combo, at 0.005 µM): -16%
inhibition ([3]; BGB IC40 combo, at 0.05 µM): -11.6%
inhibition ([3]; at 0.5 µM): -6.37% (inactive)
inhibition ([3]; cisplatin combo, at 0.05 µM): -16%
inhibition ([3]; cisplatin combo, at 0.5 µM): -14.1%
inhibition ([3]; cisplatin combo, at 5 µM): -27.6%
inhibition [3, 24]: -4.43%
inhibition ([4]; at 0.5 µM): 3.82% (inactive)
inhibition [4, 19]: -10%
inhibition [4, 25]: -6.41%
inhibition [4, 26]: 2.32%
inhibition ([5]; at 0.5 µM): 6.28% (inactive)
inhibition [5, 27]: 4.58%
inhibition [5, 28]: -11%
inhibition [5, 29]: -9.52%
inhibition [5, 30]: -7.57%
inhibition ([5]; single agent, at 5 µM): 22.7%
inhibition ([6]; at 0.5 µM): 2.92% (inactive)
inhibition [6, 31]: 26.1%
inhibition [6, 32]: 6.9%
inhibition ([7]; at 0.5 µM): 3.15% (inactive)
inhibition [7, 33]: 0.099%
inhibition [7, 34]: 2.13%
inhibition ([8]; at 0.5 µM): 4.47% (inactive)
inhibition [8, 35]: 5.84%
inhibition [8, 36]: 2.18%
inhibition ([9]; at 0.5 µM): -4.49% (inactive)
inhibition [9, 25]: 5.98%
inhibition [9, 26]: 6.31%
inhibition ([10]; at 0.5 µM): -1.28% (inactive)
inhibition [10, 37]: -4.71%
inhibition [10, 38]: -7.63%
inhibition [10, 39]: -0.109%
inhibition [10, 40]: -1.88%
inhibition [11, 41]: -4.85%
inhibition ([11]; at 0.5 µM): 3.74% (inactive)
inhibition [11, 42]: 16.5%
inhibition [12]: 6.72% (inactive)
inhibition [12, 43]: 20.5%
inhibition [12, 44]: 9.45%
inhibition ([13]; at 0.5 µM): 8.59% (inactive)
inhibition [13, 45]: 9.78%
inhibition ([13]; cisplatin combination, at 5 µM): 1.82%
inhibition [13, 46]: 2.2%
inhibition ([13]; single agent, at 5 µM): 14.4%
inhibition ([14]; at 0.5 µM): -5.37% (inactive)
inhibition ([14]; cisplatin combo, at 5 µM): 23.5%
inhibition [14, 47]: 5.44%
inhibition [14, 25]: 22%
inhibition ([14]; single agent, at 5 µM): -15.4%
inhibition ([15]; at 0.5 µM): -23% (inactive)
inhibition [15, 22]: -43.7%
inhibition [15, 23]: -12.7%
inhibition ([15]; single agent, at 0.05 µM): 0.433%
inhibition ([15]; single agent, at 5 µM): 16.3%
